Source: PubChem BioAssay (NCI)
Compounds without any hit were thinned out: in the full panel of roughly 79,000, 15% have a hit. Unmarked numbers belong to inactive results. The source made the active and inactive calls. Cut-off read from the data, not from the text of the source: active = growth inhibition above about 70%; inactive = the rest.

Tests used:
[1] = NCI Yeast Anticancer Drug Screen. Data for the rad50 strain (AID 155);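 note: 0% = growth of vehicle-only cultures of the same strain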; details: S. cerevisiae rad50 strain growth inhibition; at 50.0 µM; hits give high values
Method in brief: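 A DNA repair-deficient yeast mutant serves as the test organism; compound-induced growth inhibition is calculated against vehicle-treated cells.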

[2] = NCI Yeast Anticancer Drug Screen. Data for the mec2-1 strain (AID 157); details: S. cerevisiae mec2-1 strain, at 50.0 µM, hits give high values
Method in brief: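 Vehicle-treated cultures served as reference for growth inhibition of compound-exposed mec2-1 yeast.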

[3] = NCI Yeast Anticancer Drug Screen. Data for the sgs1 mgt1 strain (AID 161);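 note: 0% = growth of cultures given vehicle only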; details: S. cerevisiae sgs1 mgt1 strain, at 50.0 µM, hits give high values
Method in brief: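 Inhibition of yeast growth, normalised to vehicle-treated controls, is reported for a strain bearing genetic alterations in DNA damage repair.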

[4] = NCI Yeast Anticancer Drug Screen. Data for the cln2 rad14 strain (AID 165);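 note: 0% = growth equal to vehicle treated cultures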; details: S. cerevisiae cln2 rad14 strain, at 50.0 µM, hits give high values
Method in brief: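 Each compound was tested on cln2 rad14 yeast. Inhibition of growth was calculated against vehicle-exposed controls.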

[5] = NCI Yeast Anticancer Drug Screen. Data for the bub3 strain (AID 167); details: S. cerevisiae bub3 mutant strain, at 50.0 µM, hits give high values
Method in brief: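 Inhibition values come from growth of compound-treated mutant yeast normalised to vehicle-treated controls.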

[6] = NCI Yeast Anticancer Drug Screen. Data for the mlh1 rad18 strain (AID 175); details: S. cerevisiae mlh1 rad18 strain growth inhibition; at 50.0 µM; hits give high values
Method in brief: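 Vehicle-treated cultures served as the reference for growth inhibition in a yeast strain carrying DNA damage repair alterations exposed to each compound.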

Compound | growth inhibition [1] | growth inhibition [2] | growth inhibition [3] | growth inhibition [4] | growth inhibition [5] | growth inhibition [6]
O=C1CC(=O)C(Br)=C1Br | 99.5% (active) | 99.5% (active) | 99.5% (active) | 99.3% (active) | 99.4% (active) | 99.5% (active)
OC(CN1CCCCC1)c1ccncc1 (stereo not given) | 0.5% | -24.8% | -8.4% | -0.9% | 1% | 1.4%
Cc1ccsc1/C=N/Nc1nc2ccccc2s1 | 1.7% | -1.5% | 13.7% | 9.2% | -2.15% | 11.3%
CCCCCCCC[N+](C)(C)C | -48.8% | -44.5% | -26.6% | 11.5% | -28.7% | -39.8%
Brc1ccc(-c2ccc(Br)cc2)cc1 | -4.45% | -4.35% | 6.25% | -44% | -19.1% | -5.25%
C/C(CC(=O)Nc1cccc(Cl)c1C)=N\N=C(N)N | -10.2% | -27.6% | -15.2% | 19.4% | -23% | -8.9%
CCOC(=O)/C(C#N)=C/c1ccccc1F | 22.9% | 13.5% | 20.4% | 1.4% | 14.8% | 40.8%
CSC(=N\N=C(/C)c1ccc(Br)cc1)/N=C/N(C)C | 46.2% | 23.2% | 55.5% | 19% | 28.1% | 31.7%
Cc1cc(C)n(-c2nnc(-n3nc(C)cc3C)c3ccccc23)n1 | -12.4% | -1.75% | -21.6% | -5.45% | -5.5% | -3.9%
CCOC(=O)c1ccc(NCC2CNc3ccccc3N2)cc1 (stereo not given) | 36.2% | -11.2% | 17.7% | -8.35% | 23.2% | 18.2%
CCc1ccc2oc(-c3cc(O)c(-c4nc5cc(CC)ccc5o4)cc3O)nc2c1 | -19.2% | -25.9% | -22.2% | 1.1% | -25.5% | 12.6%
CCOC(=O)/C=C/C(=O)NN | 11.4% | -6.35% | 2.6% | -26% | 0.4% | 5.6%
O=C(NNC(=S)Nc1ccc(S(=O)(=O)N2CCCCC2)cc1)c1ccncc1 | 5.25% | 11.1% | 33.5% | 4.2% | 33% | 46%
Cc1nc(C(N)=S)sc1C(=O)CC(=O)C(=O)Nc1cccc(Cl)c1C | 1.2% | -2.4% | -10.2% | -6.65% | -0.4% | -53.4%
Cc1cc(CC#N)c(CC#N)cc1C | 4.05% | -10.1% | -7% | 9.2% | -3.95% | 3.95%
O=C1NCCCC1O (stereo not given) | 0.5% | -16.5% | 8% | 5.35% | -6.1% | -2.9%
NC(=NCc1ccncc1)N/N=C\c1ccnc2ccccc12 | 4.15% | 10.9% | 7.75% | -13.7% | -9.5% | 7.75%
O=C1OC(c2ccc(O)c(O)c2)(c2ccc(O)c(O)c2)c2ccccc21 | -27.9% | -24.2% | -27.1% | 5.8% | -21.7% | -32.6%

Compound | growth inhibition [1] | growth inhibition [2] | growth inhibition [3] | growth inhibition [4] | growth inhibition [5] | growth inhibition [6]
Cc1cc(C(C)(C)CC(=O)O)cc(C)c1C | 60.6% | 37.4% | 27.6% | 43.6% | 54% | 56.3%
O=C1CSC(=S)N1/N=C/c1ccc([N+](=O)[O-])s1 | 97.8% (active) | 98.8% (active) | 98.3% (active) | 98.5% (active) | 98.8% (active) | 98.8% (active)
Nc1nc2cc(COc3ccc(C(=O)O)cc3)ccc2nc1-c1ccccc1 | -28.6% | -17.9% | -13.8% | -2.9% | -26.2% | -15.1%
Cc1ccc(S(=O)(=O)CCN2CCOCC2)cc1 | 15.3% | -3.15% | 5% | -32.3% | 5.85% | 2.8%
CC(C)(C)c1ccc(Sc2cccc3c2C(=O)c2c(Cl)cccc2C3=O)cc1 | -11.3% | -4.1% | -27.1% | -8.1% | 0.55% | -0.85%
CCC1(C)OCC(CCCCO)O1 (stereo not given) | -16.2% | -14.9% | -9.4% | -34.9% | -11.4% | 14.3%
Cn1c2c(c3ccccc31)CC1c3c(c4ccccc4n3C)CC21 (stereo not given) | -79% | -51% | -49% | -26.2% | -18.6% | -45.4%
O=C(O)CS(=O)(=O)CC(=O)O | -10.3% | -11.4% | -10.2% | -6.65% | -23.4% | -12.1%
O=c1[nH]c(=S)[nH]c2ncn(C3OC(CO)C(O)C3O)c12 (stereo not given) | -13.4% | -3.85% | -8.15% | -9.6% | 5.65% | -0.6%
CC(=O)OC/C(=C/C#N)C1CCC2C3CCC4CC(OC(C)=O)CCC4(C)C3CCC12C (stereo not given) | 47% | 30.7% | 45.5% | 40% | 21.5% | 57.5%
CC(C)(C)OC(=O)N(CCNS(=O)(=O)c1cccc2cnccc12)CCC(=O)ON1C(=O)CCC1=O | 4.7% | -0.2% | 17.8% | 14.7% | 23.3% | 6.35%
N=C(N)SCc1cn2ccccc2n1 | -37% | -30.5% | -62.7% | 1.35% | -27.6% | -50.8%
CN1N=CSC12C(=O)N(c1ccc(Cl)cc1)C(=O)N2c1ccc(Cl)cc1 (stereo not given) | 18.1% | 3.6% | 11.2% | 30.4% | 51% | 11.9%
Cc1cc(C)c(-c2c(C)cc(C)c([N+](=O)[O-])c2C)c(C)c1N | 98.1% (active) | 98.8% (active) | 98.4% (active) | 96.5% (active) | 97.2% (active) | 97.8% (active)
CCC(CC)CC1CCCCC1=O (stereo not given) | 1.3% | -5.25% | -6.25% | 3.75% | -20.6% | -7.65%
CC(=O)OC1CC2CCCCC21 (stereo not given) | 10.6% | 7% | -0.6% | 37% | 13.8% | 2.3%
COc1cccc(C2CC(c3cc(OC)c(OC)c(OC)c3)CC(c3cccc(OC)c3)N2)c1 (stereo not given) | -5.4% | 1.45% | 15.2% | 16.4% | 19.6% | 5.7%
